# Compound activity from PubChem BioAssay.
# Sampled rows, rich in hits. Any-hit rate of the full collection: about 3.4%.
# GPR151 activ: activators of human GPR151, primary screen, cell-based, PathHunter beta-arrestin, luminescence. G-protein coupled receptor 151 (Homo sapiens), Q8TDV0. PathHunter beta-arrestin GPR151 cells. activation, % at 11.2 µM. hit rate 1% among 650,000. AID 1508602, 2020; in the data active means activation above about 4.9%
# TEAD-YAP inh: TEAD-YAP interaction inhibition, primary screen, TEAD-YAP interaction inhibitor project, luminescence, HEK-TIYL cells; TEAD-Gal4/YAP UAS-luciferase luminescence; inhibition, % at 9.12 µM; hit rate 1.4% among 640,000; AID 1259422, 2018; in the data active means inhibition above about 32%
# FBW7 activator: FBW7 E3 ligase activators, primary screen, biochemical, AlphaScreen, human; AlphaScreen FBW7–phospho-cyclin E peptide binding, activator screen; hit rate 0.13% among 650,000; F-box/WD repeat-containing protein 7 (Homo sapiens), Q969H0; normalized activity (activation), % at 26.1 µM; AID 1259310, 2017; in the data active means normalized activity above about 1.9%;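 further: purified mutant Fbw7 with reduced substrate affinity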
# MITF primary: MITF inhibitors, primary screen, biochemical, AlphaScreen, human; AlphaScreen MITF homodimerization, bead proximity signal; inhibition, % at 2.6 µM; hit rate 0.91% among 650,000; AID 1259374, 2018; in the data active means inhibition above about 50%
# Target sequence (O75030 whole entry, looked up): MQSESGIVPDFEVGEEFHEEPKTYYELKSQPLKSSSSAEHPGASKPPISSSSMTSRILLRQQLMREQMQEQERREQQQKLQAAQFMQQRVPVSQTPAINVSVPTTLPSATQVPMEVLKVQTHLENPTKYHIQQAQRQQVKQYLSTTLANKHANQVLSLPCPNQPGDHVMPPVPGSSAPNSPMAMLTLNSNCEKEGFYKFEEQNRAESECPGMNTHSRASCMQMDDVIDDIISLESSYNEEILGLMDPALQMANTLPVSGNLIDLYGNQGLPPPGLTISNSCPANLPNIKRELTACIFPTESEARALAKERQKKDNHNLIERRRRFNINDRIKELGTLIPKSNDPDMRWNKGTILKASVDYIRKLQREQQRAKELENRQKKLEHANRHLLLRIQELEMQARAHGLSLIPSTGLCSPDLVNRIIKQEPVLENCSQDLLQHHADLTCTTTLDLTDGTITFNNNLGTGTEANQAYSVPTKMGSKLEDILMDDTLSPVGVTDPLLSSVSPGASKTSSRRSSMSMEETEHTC
# Numbers stand for hits; 0 = inactive.
SMILES,GPR151 activ,TEAD-YAP inh,FBW7 activator,MITF primary
Cc1cccc(OCC(=O)Nc2ccc(F)c([N+](=O)[O-])c2)c1,0,32.0,0,0
Cc1cc(NC(=O)c2ccc3c(c2)OCO3)no1,0,0,0,0
COc1ccc(NC(=O)c2ccc(C(=O)c3c(C)cc(C)cc3C)cc2)cc1,0,0,0,0
Cc1c(S(=O)(=O)N2CCN(c3cccc(C(F)(F)F)c3)CC2)c(=O)n(C)c(=O)n1C,0,0,0,0
Cc1ccc(S(=O)(=O)N2c3ccc(C)cc3-c3ccccc3S2(=O)=O)cc1,0,50,0,0
N/C(=N\OC(=O)c1ccc(F)cc1)c1ccccn1,0,55.7,0,0
N#Cc1c(Cl)nsc1N/N=C/c1ccccc1,0,41.5,0,0
Cn1c(SCC(=O)Nc2ccc(C(=O)O)cc2)nnc1-c1ccncc1,0,0,0,0
Cc1cc2nc(-c3cccnc3SCC(=O)NCc3ccco3)[nH]c2cc1C,0,37,0,0
O=C1CC(c2ccc3c(c2)OCCO3)Oc2ccc([N+](=O)[O-])cc21 (centres undefined),0,52,0,0
CC(=O)N1C(=O)/C(=C2\SC(=S)N(c3ccccc3F)C2=O)c2ccccc21,0,0,0,0
O=C(N/N=C/c1cc(Br)ccc1O)c1cccs1,0,39.7,0,0
CN=c1scc(-c2ccc(C)c(C)c2)n1/N=C/c1ccc(O)c(O)c1O,0,70,0,0
Oc1c(C(Nc2ccccn2)c2ccc(Br)cc2)ccc2cccnc12 (centres undefined),0,83.6,0,0
CCCCc1ccc(NC(=O)c2ccc(N(C)S(C)(=O)=O)cc2)cc1,0,35,0,0
Cc1csc(C(=O)NCc2nc(-c3ccncc3)n[nH]2)c1,0,0,0,0
O=C(Nc1ccc(Oc2ccccc2)cc1)c1ccc(F)c(S(=O)(=O)N2CCOCC2)c1,0,62.9,0,0
COc1cccc(NC(=O)Cn2cc(C(=O)c3ccccc3)c(=O)c3cc(Cl)ccc32)c1,0,0,0,0
O=C(N/N=C/c1ccccn1)c1ccc(F)cc1,0,0,0,0
Cc1c(C)c2ccc(OCC(N)=O)cc2oc1=O,0,0,0,0
CC(=O)c1cccc(-c2nc(Nc3ccc(N4CCOCC4)cc3)c3[nH]cnc3n2)c1,0,0,0,0
Cc1ccc(NC(=O)CSc2ccccc2C(=O)NCCCN2CCCC2=O)cc1,0,0,0,0
CCCC(=O)NC(c1ccc(SC)cc1)c1ccc2cccnc2c1O (centres undefined),0,82.3,0,0
CCOC(=O)C1=C(O)/C(=C/c2ccccc2OCC(=O)O)SC1=Nc1ccc(C)cc1,0,0,0,0
C=C(C)CSc1nc2sc3c(c2c(=O)n1-c1ccccc1)CCN(CCc1ccccc1)C3,0,0,0,0
SMILES,GPR151 activ,TEAD-YAP inh,FBW7 activator,MITF primary
Cc1cc(F)ccc1S(=O)(=O)NCC(c1ccsc1)N1CCOCC1 (centres undefined),0,0,0,0
CNC(=O)c1c(C)nc(SCC(=O)O)c(C#N)c1-c1ccco1,0,0,0,0
Cc1n[nH]c(C)c1-c1ccc2cnc(Nc3ccc(-n4cnc(N5CCOCC5)n4)cc3)nc2c1,0,35,0,0
O=C(N=Nc1c(O)[nH]c2ccc(F)cc12)c1ccncc1,0,0,0,0
Cc1ccc(-c2c(N3CCN(c4ccccc4)CC3)c(=O)c2=O)cc1,0,0,0,0
C1CN(c2nc3nonc3nc2N2CCOCC2)CCO1,0,0,0,0
CCCCC(=O)NC(c1ccc(Cl)cc1Cl)c1ccc2cccnc2c1O (centres undefined),0,46.1,0,0
CCN(CC)c1ccc(C2NC(=O)NC(C)=C2C(=O)OCc2ccc3c(c2)OCO3)cc1 (centres undefined),0,0,0,0
Cc1ccc(S(=O)(=O)NNC(=O)c2ccco2)cc1,0,0,0,0
CCOC(=O)C1=CN(Cc2ccc(F)cc2)C=C(C(=O)OCC)C1c1ccc(SC)cc1,0,0,1.9,0
CCc1c(C(=O)c2ccc(Cl)cc2)oc2ccc3c(C)cc(=O)oc3c12,0,0,0,0
Cc1occc1C(=O)NNC(=O)C1CCCCC1C(=O)O (centres undefined),0,0,0,0
CCOc1ccccc1-n1c(=S)sc2c(=O)n(-c3ccc(C)cc3)c(SCC(=O)NCc3ccco3)nc21,0,0,0,0
Fc1ccc(-c2cnc3ccc4ccncc4c3c2)cc1,0,0,0,0
Cc1ccc(C)c(N(C(=O)c2csnn2)C(C(=O)NC(C)(C)C)c2cccnc2)c1 (centres undefined),0,0,0,0
CCc1c(C#N)c(N)nc(SCC#N)c1C#N,0,0,2.3,0
O=C(Nc1sc2c(c1C(=O)O)CCC2)c1ccc(Br)cc1,0,0,0,0
CCOC(=O)c1ccccc1NC(=O)CSc1nnc(Nc2ccc(OC)cc2)s1,0,0,0,0
CC(C)Sc1ccc(C(=O)Nc2nccs2)cc1,0,54.5,0,0
CC1CCCC(NC(=O)c2ccc(Cn3c(=S)[nH]c4ccc(Br)cc4c3=O)cc2)C1C (centres undefined),0,0,0,0
COc1ccc(COn2ccc3ccc(S(C)(=O)=O)cc32)cc1,0,42,0,0
Cc1ccc(C(=O)c2oc3ccc4c(C)cc(=O)oc4c3c2-c2ccccc2)cc1,0,62.1,0,0
Cc1ccc2nc(NC(=O)C3=COCCO3)sc2c1,0,66,0,0
COc1cc(/C=N/O)ccc1OCc1cccc(C(=O)O)c1,0,94,0,0
CC(=O)N(Cc1ccc(F)cc1)C1=C(Cl)C(=O)c2ccccc2C1=O,0,0,0,0
SMILES,GPR151 activ,TEAD-YAP inh,FBW7 activator,MITF primary
Cc1ccc2nc(/C(C#N)=C/c3ccccc3OC(=O)c3ccccc3)[nH]c2c1,0,51.7,0,0
O=C(N/N=C/c1cc(Br)ccc1O)c1ccc(Cl)cc1,0,0,0,0
CC1CCCN(Cc2nc3c(c(=O)n(C)c(=O)n3C)n2Cc2ccc(Cl)cc2)C1 (centres undefined),0,0,0,0
Cc1cccc(Nc2nc(NCc3ccco3)c3ccccc3n2)c1,0,60,0,0
CC1CCc2nc(NC(=O)c3ccco3)sc2C1 (centres undefined),0,73.9,0,0
Cc1ccc(C(=O)NNC(=O)c2ccccc2F)cc1S(=O)(=O)N1CCCCC1,0,0,0,0
O=c1cc(O)c2sc3nc4c(cc3c2[nH]1)CCC4,0,0,0,0
COc1ccc(COC(=O)c2cccc(S(=O)(=O)NCc3ccccc3)c2)cc1F,0,45.2,0,0
O=C(Cc1ccc(NC2=NC3CS(=O)(=O)CC3S2)cc1)NCCC1=CCCCC1 (centres undefined),0,0,0,0
O=C(c1ccc2c(c1)OCCO2)N(CCCn1ccnc1)c1nc2ccc(F)cc2s1,0,0,0,0
O=[N+]([O-])c1ccc(Sc2nc3ccccc3s2)cc1,0,0,0,0
N#CCCN(C(=O)CCl)c1ccc(F)cc1,0,82.1,0,0
CCOc1ccccc1NS(=O)(=O)c1ccc(Br)c(OC)c1,0,0,0,0
